# In PubChem BioAssay (EPA / NIEHS):
# Values joined by “and” are separate entries in the source; they are usually repeats but may differ in a detail not shown here. Equal values may be shown once. Inconclusive results are not listed. Active and inactive are the calls of the source. How the source made its calls, unless noted: active means hit-call score of the fitted dose curve at least 0.9, where 1 is the maximum; inconclusive means response in the unintended direction; inactive means score below 0.9.
# Key:
# [1] = ArunA_CellTiter_hNC: Viability Assessment in the ArunA Biomedical's Oris Neural Crest (hNC) Cell Migration Assay (AID 2283752)
# Protocol: ArunA_CellTiter_hNC is a cell-based, single-readout assay that uses human H9-derived embryonic neural crest stem cells (hNC). Measurements were taken 72 hours after chemical dosing in a 96-well plate.ArunA_CellTiter_hNC is an assay component measured from the ArunA_CellTiter_hNC assay. It is designed to make measurements of viability, a form of viability reporter, as detected with fluorescence intensity signals by HCS Fluorescent Imaging technology. Data from the assay component ArunA_CellTiter_hNC was analyzed at the endpoint, ArunA_CellTiter_hNC, in the positive analysis fitting direction relative to DMSO as the negative control and baseline of activity. […]
# To assess the hNP and hNC migration and cell titer endpoints, 60,000 cells per well were plated onto Matrigel in basal growth medium with LIF and bFGF in a 96-well plate format. […] Cell viability in the detection zone was quantitated using a Flexstation3 microplate reader (ex494 nm/em 517 nm). Corresponding cell titer endpoints were assessed for the hNP and hNC cells using the Promega CellTiter Aqueous One Solution Cell Proliferation Assay (Cat no. G3581; CellTiter 96). Finally, to gain insight into the mechanisms by which cells migrate into the detection zone, Ki-67 expression was quantified for 10 additional chemicals in the hNP and hNC systems. […]
# [2] = Tanguay_ZF_120hpf_TR_legacy: (Legacy) Oregon State University Tanguay Lab 120 Hour Post-fertilization zebrafish Assay for Touch Response (AID 2283667)
# In short: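 Binary touch-response endpoint in larvae at 120 hpf after static waterborne exposure from embryo stage (28°C, 0.64% DMSO vehicle, 5 uM trimethyltin chloride as positive control); embryos dead at 24 or 120 hpf excluded; fitted as gain versus DMSO.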
# [3] = STM_H9_OrnithineISnorm_perc: Stemina devTOX quickPredict H9 human embryonic stem cell (hESC)-based Assay for Ornithine (ORN) Metabolite Biomarker, Normalized (AID 2283712; active means hit-call score of the fitted dose curve at least 0.9, where 1 is the maximum; inactive means score below 0.9;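 further: ornithine released into spent medium during last day measured by mass spectrometry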)
# In short: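 Ornithine in spent medium from the last 24 h of a 72 h exposure, deproteinised and quantified by UPLC-HRMS against an isotope-labelled internal standard, expressed relative to 0.1% DMSO. Pluripotent H9 cells; compound refreshed every 24 h.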
# [4] = STM_H9_CystineISnorm_perc: Stemina devTOX quickPredict H9 human embryonic stem cell (hESC)-based Assay for Cystine (CYSS) Metabolite Biomarker, Normalized (AID 2283713; active means hit-call score of the fitted dose curve at least 0.9, where 1 is the maximum; inactive means score below 0.9)
# In short: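 Cystine in spent media from the last 24 h of a 72 h H9 hESC exposure (daily re-dosing), measured by UPLC-HRMS. Values normalized to isotopic internal standard, then to 0.1% DMSO; viability via CellTiter-Fluor.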
# [5] = STM_H9_OrnCyssISnorm_ratio: Stemina devTOX quickPredict H9 human embryonic stem cell (hESC)-based Assay for Ornithine (ORN):Cystine (CYSS) Ratio (AID 2283714)
# In short: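 Ratio of internal-standard-normalized ornithine to cystine, measured by UPLC-HRMS in spent media from the last 24 h. H9 cells kept pluripotent, dosed 72 h with daily media and compound renewal; DMSO 0.1% serves as baseline.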
# [6] = Tanguay_ZF_120hpf_ActivityScore_legacy: (Legacy) Oregon State University Tanguay Lab 120 Hour Post-fertilization zebrafish Assay Score for Activity (AID 2283742);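 on AC50: dechorionated Tropical 5D wild-type zebrafish embryos held singly per well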
# In short: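 Binary scoring of mortality and morphology by brightfield at 24 and 120 hpf, summarised into one activity score from 18 components relative to DMSO. Wild-type Tropical 5D zebrafish, chorion removed at 4 hpf, static exposure 6–120 hpf, 28 °C.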
# [7] = CEETOX_H295R_MTT_cell_viability: Viability Assessment in the CeeTox HT-H295R MTT Assay (AID 2283718; active means hit-call score of the fitted dose curve at least 0.9, where 1 is the maximum; inactive means score below 0.9;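 on AC50: curve fitted both ways so AC50 may mark viability loss or gain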)
# In short: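 MTT reduction (0.5 mg/ml, 4 h at 37 C; absorbance at 570 and 650 nm) gave viability as background-corrected percent change versus controls. H295R cells had 48 h forskolin (10 uM) prestimulation, then 48 h chemical exposure at 0.1% DMSO.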
# [8] = CCTE_Padilla_ZF_144hpf_TERATOSCORE: (Legacy) CCTE's 144 Hour Post-fertilization zebrafish Assay Teratoscore, Padilla Lab (AID 2283679; active means hit-call score of the fitted dose curve at least 0.9, where 1 is the maximum; inactive means score below 0.9;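 on AC50: zebrafish embryos with chorions exposed by immersion from 6-8 hpf to 5 dpf with daily renewal; teratogenicity score from eye scoring of death hatching and malformations at 144 hpf; higher score means more developmental defects relative to DMSO baseline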)
# In short: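 Larvae scored by eye at 144 hpf for death, hatching and malformations after a day in clean Hanks'. Before that, daily-renewed exposure at 80 uM (0.4% DMSO, 26C) from roughly 6-8 hpf through 5 dpf, 4 embryos per chemical.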
# [9] = test system: Thyroperoxidase (TPO), gene 445522; assay: CCTE_Simmons_GUA_TPO: CCTE's Guaiacol Assay for Thyroperoxidase (TPO) Inhibition, Simmons Lab (AID 2283750)
# In short: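 Porcine thyroid microsomes (25 ug) in 200mM potassium phosphate, preincubated 30 s at 37C with compound (8 concentrations, 5 nM–87.5 uM) and 35mM guaiacol; 1mM H2O2 starts reaction. Absorbance change at 450nm over first 80 s; loss of signal versus DMSO, three replicates.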
smiles,measurement,setting,value
CC(C)c1cccc(C(C)C)c1N1C(=O)c2ccc(O)cc2C1=O,AC50,[1],4.05 µM (active) and 11.8 µM (active)
O=c1n(CC2CO2)c(=O)n(CC2CO2)c(=O)n1CC1CO1 (centres undefined),outcome,[2],inactive
same,AC50,[3],0.49 µM (active)
same,AC50,[4],0.166 µM (active)
same,AC50,[5],0.295 µM (active)
CNCc1ccc(NC(=O)c2c[nH]c3c2C(=O)CCC3)cc1,outcome,[2],inactive
same,outcome,[3],inactive
same,outcome,[4],inactive
same,outcome,[5],inactive
same,outcome,[6],inactive
CCCCC(CC)COC(=O)c1ccc(C(=O)OCC(CC)CCCC)cc1 (centres undefined),outcome,[2],inactive
same,outcome,[7],inactive
CC(C)CCO,outcome,[2],inactive
same,outcome,[8],inactive
same,outcome,[3],inactive
same,AC50,[4],0.118 µM (active)
same,outcome,[6],inactive
Cc1[nH]cnc1C[C@H]1CCc2c(C)c3ccccc3n2C1=O,outcome,[2],inactive
same,AC50,[8],13.8 µM (active)
same,outcome,[6],inactive
NC(=O)NO,outcome,[2],inactive
same,AC50,[3],371 µM (active)
same,AC50,[4],153 µM (active)
same,AC50,[5],392 µM (active)
same,outcome,[6],inactive
COc1ccc(/C=C/S(=O)(=O)NC(=O)c2ccc(C)cc2Cl)cc1,outcome,[2],inactive
same,outcome,[8],inactive
same,AC50,[7],3.37 µM (active)
same,outcome,[6],inactive
CCCN(C1CCN(C(=O)C2CCNCC2)CC1)[C@@H]1CCc2ccc(OC)cc2C1,outcome,[2],inactive
same,outcome,[8],inactive
same,outcome,[6],inactive
CN(C)c1ccc(N=NS(=O)(=O)O)cc1,outcome,[2],inactive
same,AC50,[3],28.5 µM (active)
same,AC50,[4],16.9 µM (active)
same,AC50,[5],20.5 µM (active)
same,outcome,[6],inactive
On1ccccc1=S,outcome,[2],inactive
same,AC50,[8],27.7 µM (active)
same,AC50,[3],8.49 µM (active)
same,AC50,[4],5.86 µM (active)
same,AC50,[5],7.94 µM (active)
same,AC50,[9],85.9 µM (active)
O=C(O)c1cccc(N(Cc2cccnc2)c2ccc(OC(F)F)c(OC(F)F)c2)c1,outcome,[2],inactive
same,AC50,[8],26.5 µM (active)
same,outcome,[7],inactive
same,outcome,[6],inactive
O=C(NS(=O)(=O)/C=C/c1ccccc1)c1ccc(F)cc1Cl,outcome,[2],inactive
same,outcome,[8],inactive
same,AC50,[7],11.2 µM (active)
same,outcome,[6],inactive
COc1ccc(-n2nc(C(F)F)cc2-c2ccc(S(C)=O)cc2)cc1 (centres undefined),AC50,[2],38.2 µM (active)
same,AC50,[8],88.9 µM (active)
same,outcome,[7],inactive
CCOC(=O)c1ccc(C2CCC(NC[C@H](O)COc3ccc(O)c(NS(C)(=O)=O)c3)CC2)cc1 (some centres undefined),outcome,[2],inactive
same,outcome,[3],inactive
same,AC50,[4],1.37 µM (active)
same,AC50,[5],1.42 µM (active)
same,outcome,[7],inactive
same,outcome,[6],inactive
CC(=O)OCCC(C)C,outcome,[2],inactive
same,outcome,[8],inactive
same,outcome,[6],inactive
Cn1c(=O)c2c(ncn2C)n(C)c1=O,outcome,[2],inactive
same,outcome,[3],inactive
same,AC50,[4],181 µM (active)
same,outcome,[6],inactive
Cc1ccc(N)cc1O,outcome,[2],inactive
same,outcome,[8],inactive
same,outcome,[7],inactive
same,outcome,[6],inactive
same,AC50,[9],3.61 µM (active)
CN(C)c1ccc(Cc2ccc(N(C)C)cc2)cc1,outcome,[2],inactive
same,AC50,[8],25.2 µM (active)
same,outcome,[7],inactive
same,outcome,[6],inactive
CC/C(=C\C(=N/O)C(N)=O)C(C)[N+](=O)[O-] (centres undefined),outcome,[2],inactive
same,outcome,[8],inactive
same,outcome,[6],inactive
Clc1nc(Cl)c(Cl)c(Cl)c1Cl,outcome,[2],inactive
same,AC50,[8],8.13 µM (active)
same,outcome,[6],inactive
CC[C@H]1CC[C@H](NCc2cc3c(cc2OC)[C@H]2C[C@H]2C(=O)N3C)[C@H](c2ccccc2)N1,outcome,[2],inactive
same,AC50,[3],9.25 µM (active)
same,AC50,[4],7.32 µM (active)
same,AC50,[5],8.66 µM (active)
same,outcome,[7],inactive
same,outcome,[6],inactive
CC(C)CC(C)(O)C#CC(C)(O)CC(C)C (centres undefined),outcome,[2],inactive
same,AC50,[3],75 µM (active)
same,AC50,[4],60.1 µM (active)
same,AC50,[5],63.2 µM (active)
same,outcome,[7],inactive
CCC(C)(C)C(=O)O[C@H]1C[C@@H](C)C=C2C=C[C@H](C)[C@H](CC[C@@H]3C[C@@H](O)CC(=O)O3)[C@H]21,AC50,[2],0.664 µM (active)
same,AC50,[8],115 nM (active) and 2.58 nM (active) and 7.92 nM (active)
same,AC50,[3],0.000728 µM (active)
same,outcome,[4],inactive
same,outcome,[7],inactive
same,AC50,[6],0.403 µM (active)
